High-throughput results: PubChem, National Center for Advancing Translational Sciences (NCATS)
Many of the other results were omitted from the sample, so hits are more common in it than they were.
SARS PLP yeast – inhibitors of SARS-CoV papain-like protease in yeast; S. cerevisiae expressing SARS-CoV PLpro, growth rescue; Potency, µM (doses to about 32.9 µM), for the others: at the top dose activity, positive = growth rescue, usual class: activators; 0.19% of 330,000 active; calls by dose curve; note: potency is the fitted concentration of half-maximal effect; 0% is about no effect; nearly all actives have a fitted effect of over 55% in size
AmpC detergent – blocks E. coli AmpC beta-lactamase in detergent assay; Potency, µM (highest dose often 114 µM), for the others: at the highest dose activity change, negative = inhibition, usual class: inhibitors; AmpC hydrolysis of nitrocefin, absorbance 480 nm, 0.01% Triton; 0.041% of 370,000 active; AID 485294; P00811;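 note: potency is the fitted concentration of half-maximal effect; 0% = no-compound wells and -100% = no-enzyme wells; nearly all actives have a fitted effect of over 25% in size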
Target sequence (P00811 whole entry, looked up): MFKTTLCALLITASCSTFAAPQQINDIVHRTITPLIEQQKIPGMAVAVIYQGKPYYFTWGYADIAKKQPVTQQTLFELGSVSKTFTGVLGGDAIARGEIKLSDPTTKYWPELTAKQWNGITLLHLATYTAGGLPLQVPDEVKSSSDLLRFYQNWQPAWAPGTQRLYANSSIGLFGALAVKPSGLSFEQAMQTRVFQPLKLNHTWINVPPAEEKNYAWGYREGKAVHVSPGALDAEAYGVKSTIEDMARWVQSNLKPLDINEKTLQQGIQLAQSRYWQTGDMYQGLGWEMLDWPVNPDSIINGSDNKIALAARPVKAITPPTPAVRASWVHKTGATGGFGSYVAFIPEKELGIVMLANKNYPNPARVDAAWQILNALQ
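20 mM phosphate pH 7.0 + 0.01% (detergent screen) or 0.0001% Triton X-100; 5.3 nM AmpC reagent; cpd preinc 15 min RT; nitrocefin (800 uM stock) to start; A480 q20 s × 4 min; Activity was normalised to no-enzyme and no-compound control wells.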
AmpC inh no detg – AmpC beta-lactamase inhibition without detergent; AmpC nitrocefin hydrolysis, absorbance 480 nm, 0.0001% Triton; AID 485341; P00811; 0.52% of 330,000 active; Potency, µM (highest dose often 57.1 µM), for inactives: top-dose activity change, negative = inhibition, most hits filed as inhibitors;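 note: potency is the fitted concentration of half-maximal effect; plate controls were no compound for no effect and no enzyme for full effect; nearly all actives have a fitted effect of over 20% in size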
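AmpC (5.3 nM in the dispensed reagent) in 20 mM phosphate pH 7.0 with 0.01% (detergent screen) or 0.0001% Triton X-100 was preincubated with compounds for 15 min at room temperature. Nitrocefin was then added from an 800 uM solution, and hydrolysis was followed at 480 nm.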
Shiga inhibitor – blocks Shiga toxin action in Vero cells. Vero cells, Shiga toxin protein synthesis inhibition reporter. inhibition, % at 38.7 µM. 9.2% of 290,000 active. AID 2315; in the data active = inhibition mostly above about 28%, no sharp cut-off; inactive = mostly below about 43%; note: 0% is about no effect
AMA1 RON2 block – AMA1-RON2 (P. falciparum) interaction inhibition; AlphaScreen AMA1-biotinylated RON2 peptide binding; 0.2% of 360,000 active; Potency, µM (top dose mostly 58.2 µM), for inactives: top-dose activity change, negative = inhibition, hits mostly inhibitors;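 note: potency is the fitted concentration of half-maximal effect; 0% = vehicle wells and -100% = peptide control; nearly all actives have a fitted effect of over 45% in size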
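AMA1 (3D7) with his tag at 25 nM final met compounds first, then biotinylated RON2 peptide at 25 nM; detection used donor plus acceptor beads, 10 µg/mL apiece, read by AlphaScreen after 30 min at room temperature.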
Cycloheximide cs – counter-screen for Shiga toxin inhibitors: cycloheximide protein synthesis inhibition; cell reporter, cycloheximide protein synthesis inhibition counterscreen; max response, %; 12% of 300,000 active; in the data active = max response mostly above about 13%, no sharp cut-off; inactive = mostly below about 14%; note: read at 38.3 µM for the half of the compounds with a filed dose; 0% is about no effect
The depositor's hits bear a star; ? = inconclusive; . = no result given; [ ] = remark or other dose. Unless noted, calls come from the whole dose curve; as a rule, active = well fitted curve in the direction sought with a large enough effect; inconclusive = small, poorly fitted or top-dose-only effect, or another doubt; inactive = no such curve, though single readings can be large; an effect the other way counts as inactive or inconclusive.

SMILES	SARS PLP yeast	AmpC detergent	AmpC inh no detg	Shiga inhibitor	AMA1 RON2 block	Cycloheximide cs
COc1ccc2c(c1)CC/C2=N\NC(=O)c1ccccc1	-9%	-7%	-12%	75*	36%	64*
CC1=NN(C(=O)c2ccccc2Br)C(O)(c2ccc(Cl)cc2)C1 (centres undefined)	3%	-5%	-14%	-6	111%	1
Cn1cnnc1Sc1cc(N2CCN(S(=O)(=O)c3ccc(Cl)c(Cl)c3)CC2)ccc1[N+](=O)[O-]	6%	3%	46%	1	0%	-4
O=C(O)CCC(=O)Nc1ccc(C(=O)OCC(=O)c2ccc(Cl)cc2)cc1	0%	8%	-12%	79	-4%	15*
CCOC(=O)Cc1csc(NC(=O)c2sc3nc4ccc(C)cc4cc3c2N)n1	-1%	-3%	53%	45	-5%	14
O=C(CSc1nc2ccccc2nc1N1CCOCC1)Nc1ccccc1F	1%	-15%	34%	24*	22%	20*
CCC(=O)n1nc(-c2ccco2)nc1SCc1ccccc1	-11%	1%	-28%	32*	-6%	35*
CSc1nc(N)c(C(=O)Nc2ccc([N+](=O)[O-])cc2)s1	?	-2%	-10%	50*	-12%	32*
COc1ccc(-c2nc3ncccn3c2Br)cc1	-1%	0%	-9%	73*	8%	28*
CSc1cccc(NC(=O)C2C3C=CC4(O3)C2C(=O)N(CCCN2CCOCC2)C4C(=O)NC2CCCCC2)c1 (centres undefined)	-6%	-5%	3%	29	-4%	-4
COc1ccc(-n2c(=O)c3c4c(sc3n(CC(=O)NCc3ccco3)c2=O)CCC4)c(OC)c1	25%	-5%	72%	14	-19%	20
N=C1SCC(=O)N1c1nc(-c2ccccc2)cs1	-3%	?	-22%	41	-1%	21*
CCc1cccc(C)c1NC(=O)c1ccc2nc(N3CCOCC3)sc2c1	-6%	?	-30%	-7	-2%	1
Nc1ccc(NC(=O)Nc2ccc(N)cc2)cc1	0%	-13%	-16%	29*	5%	17*
COc1cccc(OC)c1C(=O)Nc1nc(COc2ccccc2)cs1	-4%	-6%	7%	28	-3%	10
Cc1ccc(Nc2c(-c3c[nH]c4ccccc34)nc3cc(C)ccn23)cc1	.	21%	.	.	.	.
COc1ccc(CNC(=O)CSc2cccc3cccnc23)cc1	1%	-7%	-12%	11	-2%	12
COc1ccc(C(=O)N2CCn3c2nc2ccccc23)cc1	0%	-10%	-11%	-3	-4%	15
Cn1ncc2c(Nc3cc(Cl)cc(Cl)c3)ncnc21	-11%	-7%	8%	1	-4%	-3
C/C(=N\Nc1nccnc1Cl)c1c(F)c(F)c(F)c(F)c1F	43%	-5%	-4%	29	-7%	11
COc1ccc(-c2nc(-c3ccc(Br)cc3)no2)c(OC)c1	.	0%	.	197*	-15%	39*
CNc1ncc(C(=O)c2ccc(Cl)cc2)s1	-6%	-18%	-22%	69*	-1%	35*
CCOC(=O)N1CCN(C(=O)CSCc2ccccc2)CC1	0%	-19%	-23%	22	4%	35*
COc1cc(OC)c2cc(C(=O)N/N=C/c3cccc(OC)c3O)[nH]c2c1	0%	-5%	0.4µM*	7	99%	-2
Cc1cccc(C)c1OCc1cc(C(=O)N2CCC(C3CCCCC3)C2)no1 (centres undefined)	.	.	.	.	-2%	.
SMILES	SARS PLP yeast	AmpC detergent	AmpC inh no detg	Shiga inhibitor	AMA1 RON2 block	Cycloheximide cs
Cc1cc2c(C(C)C)c(O)c(O)c(C=O)c2c(O)c1-c1c(C)cc2c(C(C)C)c(O)c(O)c(C=O)c2c1O	10µM*	-8%	-48%	7	.	1
CC(=O)N/N=C/c1c(C)[nH]n(-c2ccccc2)c1=O	-3%	5%	-25%	7	65%	-5
COc1ccc(Nc2nnc(SCC(=O)NC(=O)Nc3ccc4c(c3)OCCO4)s2)cc1	1%	-11%	-34%	41	15%	15*
CC12CCC(C(=O)Nc3nc4ccccc4s3)(OC1=O)C2(C)C (centres undefined)	0%	1%	30%	85*	-9%	29*
CN(C)C(=O)COc1ncnc2sc(-c3ccccc3)cc12	-4%	4%	-13%	72*	15%	28*
O=C(Nc1cccc2ccccc12)c1ccc(F)cc1	2%	0%	-10%	52*	0%	44*
Cc1ccc(C#N)c(SCC(=O)Nc2nccs2)n1	1%	-1%	17%	68*	88%	53*
CCC(C)c1ccc2oc(-c3ccc(NC(=O)c4ncn[nH]4)cc3)nc2c1 (centres undefined)	-7%	-13%	-17%	41*	73%	8
Fc1ccccc1CSc1nnnn1-c1ccc2c(c1)OCO2	-8%	0%	-15%	23	14%	16*
O=C(c1cccs1)N1CCN=C1SCc1ccccc1	-14%	-2%	-15%	-5	-1%	-1
COc1ccc(-c2cc(C(=O)Nc3ccccc3F)on2)cc1	-3%	-3%	-13%	80*	-21%	33*
O=C(CCSc1ccc(Cl)cc1)NCc1ccccn1	-3%	5%	-5%	23	13%	13*
O=C(CCSc1nc(-c2ccco2)cc(C(F)(F)F)n1)NCCc1ccccc1	-2%	?	96%	54	-4%	33*
COC(=O)C1(C)Nc2ccccc2C(=O)N1c1ccccc1OC (centres undefined)	-4%	-16%	-9%	-8	-5%	-2
CCC(C)NC(=O)/C=C1\Sc2ccccc2NC1=O (centres undefined)	19%	-3%	-6%	40	11%	13*
COc1ccc(S(=O)(=O)N2CC(O)CC2C(=O)OCC(=O)Nc2ccc(Cl)cn2)cc1 (centres undefined)	-2%	1%	-1%	-6	19%	-1
CCCCC[C@H](C)N1C[C@@H](COCc2ccccc2)Oc2cc(N3CCC[C@H]3CO)ccc2S1(=O)=O	.	.	.	.	-29%	.
O=C(CCN1C(=O)C2C3C=CC(C4CC34)C2C1=O)Oc1cccc2cccnc12 (centres undefined)	-17%	?	-12%	-27	-16%	-2
Oc1ccc(/C=N\Nc2nncc(-c3ccccc3)n2)cc1	4%	-4%	5%	51*	91%	23*
CCN1CCN(c2nc(-c3ccccc3)nc3ccccc23)CC1	-14%	-1%	1%	-15	-11%	-3
O=C(N/N=C/C1CC2CCC1C2)c1ccc2c(c1)OCO2 (centres undefined)	9%	?	-24%	39*	7%	41*
COc1ccc(CNC(=O)C2CC(c3ccccc3C(F)(F)F)=NO2)cc1 (centres undefined)	-3%	1%	-4%	-4	-14%	1
COC(=O)CCCn1cc(CN2CC(N3CCN(Cc4ccccc4F)CC3)CS2(=O)=O)nn1 (centres undefined)	.	.	.	.	-5%	.
CC(Oc1ccc(Cl)cc1Cl)C(=O)Nc1ccc(O)cc1 (centres undefined)	-2%	-5%	15%	1	0%	5
COc1ccc2cc(CCC(C)=O)ccc2c1	1%	-6%	-20%	92*	5%	56*
COCCNc1nc(C)cc(-c2cc(-c3ccc(Cl)cc3)on2)n1	-7%	0%	77%	-2	-3%	-1
Cc1cccc(N=Cc2ccccc2O)c1C	.	.	.	.	21%	.
COc1cc(NS(=O)(=O)c2ccc3c(c2)n(C)c(=O)n3C)cc(OC)c1	14%	-7%	-2%	-5	11%	-3
